# Assay results published in a collection of fitness landscapes (doi:10.1126/science.1257360).
# Over roughly 140,000 sequences, “enrichment ratio after two sorts for PhoP signalling” has its median near 0; the highest 2% begin near 11. What follows is part of a selection rich in the highest values, with near analogues and random picks from the rest.
# B1: PhoQ; a variant is named by its letters at X, in order, P23837 (parent)
# chain: MKKLLRLFFPLSLRVRFLLATAAVVLVLSLAYGMVALIGYSVSFDKTTFRLLRGESNLFYTLAKWENNKLHVELPENIDKQSPTMTLIYDENGQLLWAQRDVPWLMKMIQPDWLKSNGFHEIEADVNDTSLLLSGDHSIQQQLQEVREDDDDAEMTHSVAVNVYPATSRMPKLTIVVVDTIPVELKSSYMVWSWFIYVLSANLLLVIPLLWVAAWWSLRPIEALAKEVRELEEHNRELLNPATTRELTSLVRNLNRLLKSERERYDKYRTTLTDLTHSLKTPLXXLQXXLRSLRSEKMSVSDAEPVMLEQISRISQQIGYYLHRASMRGGTLLSRELHPVAPLLDNLTSALNKVYQRKGVNISLDISPEISFVGEQNDFVEVMGNVLDNACKYCLEFVEISARQTDEHLYIVVEDDGPGIPLSKREVIFDRGQRVDTLRPGQGVGLAVAREITEQYEGKIVAGESMLGGARMEVIFGRQHSAPKDE
# Variants of: B1
# Assay: enrichment ratio after two sorts for PhoP signalling (ratio (wild type AVST 3.29)); higher = more functional
# Conditions: with PhoP (E. coli)
row,Variant,enrichment ratio
1,FFWF,≤ 0.25
2,QRWF,≤ 0.25
3,KSWF,≤ 0.25
4,VAKP,≤ 0.25
5,YQPA,≤ 0.25
6,LESI,≤ 0.25
7,MTAV,7.37
8,AMKH,≤ 0.25
9,VGAQ,≤ 0.25
10,RNKK,≤ 0.25
11,WHKS,≤ 0.25
12,HTKL,≤ 0.25
13,TMNI,3.75
14,TMNT,11.9
15,TMAT,11.2
16,TMTD,≤ 0.25
17,DMNA,≤ 0.25
18,NMNA,≤ 0.25
19,TMND,21.9
20,TMNS,7.25
21,TMNA,24.8
22,TMKT,≤ 0.25
23,TMGD,3.55
24,TMPT,≤ 0.25
25,AFCP,≤ 0.25
26,QIMN,≤ 0.25

row,Variant,enrichment ratio
1,YLAK,≤ 0.25
2,NTVM,≤ 0.25
3,PIIP,≤ 0.25
4,IRSI,≤ 0.25
5,NCPV,≤ 0.25
6,LVVW,≤ 0.25
7,WDPT,≤ 0.25
8,YRQK,≤ 0.25
9,TMHG,13.3
10,NNNF,≤ 0.25
11,TMHK,≤ 0.25
12,TMNN,34
13,TMNF,14.7
14,TMNL,5.04
15,KMNF,≤ 0.25
16,TMNG,10.4
17,NMNN,≤ 0.25
18,DTAT,≤ 0.25
19,HKAG,≤ 0.25
20,YDNA,≤ 0.25
21,YEKP,≤ 0.25
22,KQFM,≤ 0.25
23,MQFA,≤ 0.25
24,QHHY,≤ 0.25
25,QQHY,21.2
26,MQGD,≤ 0.25

row,Variant,enrichment ratio
1,MQHY,12.6
2,MQFD,14.7
3,MQFM,12.3
4,SQHY,≤ 0.25
5,MQHF,≤ 0.25
6,MQFY,≤ 0.25
7,MQPI,≤ 0.25
8,SYVF,0.277
9,YEDQ,≤ 0.25
10,WFMA,≤ 0.25
11,HCRL,≤ 0.25
12,RTQY,≤ 0.25
13,VMWE,≤ 0.25
14,AGDA,≤ 0.25
15,MQFQ,11.9
16,MQFE,≤ 0.25
17,MQWM,14.1
18,MQRM,≤ 0.25
19,MQSK,≤ 0.25
20,MQAV,18.4
21,MQWI,14.4
22,MQGM,≤ 0.25
23,MQAE,≤ 0.25
24,MQFS,3.3
25,MQRA,≤ 0.25
26,MQRV,≤ 0.25

row,Variant,enrichment ratio
1,YMRM,≤ 0.25
2,TCKP,≤ 0.25
3,RKYE,≤ 0.25
4,RKAI,≤ 0.25
5,SLME,2.88
6,HFYE,≤ 0.25
7,GSHY,≤ 0.25
8,QNET,≤ 0.25
9,QCSY,≤ 0.25
10,EMSY,≤ 0.25
11,GCLP,0.401
12,LLKQ,≤ 0.25
13,RVRE,≤ 0.25
14,FSMQ,3.93
15,SLMQ,11.8
16,KLMQ,≤ 0.25
17,VVHP,≤ 0.25
18,TLMQ,≤ 0.25
19,VYMQ,≤ 0.25
20,SIMQ,33.3
21,SRMQ,≤ 0.25
22,SYMQ,≤ 0.25
23,SSMQ,11.5
24,KYMQ,≤ 0.25
25,VVMQ,13.3
26,LNVR,≤ 0.25

row,Variant,enrichment ratio
1,KVQP,≤ 0.25
2,FGEF,≤ 0.25
3,ATMQ,3.23
4,PWPQ,≤ 0.25
5,PECM,≤ 0.25
6,VWYR,≤ 0.25
7,KSMQ,≤ 0.25
8,NSMQ,≤ 0.25
9,SQMQ,7.7
10,STMQ,12
11,TSMQ,13.9
12,SWMQ,≤ 0.25
13,RQGA,≤ 0.25
14,FECY,≤ 0.25
15,KYKH,≤ 0.25
16,YIRN,≤ 0.25
17,FEWK,≤ 0.25
18,FYPG,≤ 0.25
19,EFYK,≤ 0.25
20,IDSN,≤ 0.25
21,AKLV,16.2
22,MKLV,9.89
23,VFLV,≤ 0.25
24,VYLV,≤ 0.25
25,AHLV,1.12
26,AILV,5.12

row,Variant,enrichment ratio
1,ANLV,14.1
2,KCLV,≤ 0.25
3,QCLV,1.13
4,VCLV,13
5,AYLV,3.08
6,GCLV,14.5
7,RCEW,≤ 0.25
8,VEQN,≤ 0.25
9,PFRI,≤ 0.25
10,SNAR,≤ 0.25
11,LYVG,≤ 0.25
12,WLGW,≤ 0.25
13,HKLV,0.341
14,TKLV,23.3
15,KKLV,≤ 0.25
16,IFLV,≤ 0.25
17,AALV,12.9
18,ICLV,18.8
19,IILV,1.58
20,KALV,≤ 0.25
21,YALV,11.1
22,SRLV,0.905
23,TPLV,≤ 0.25
24,SNLV,15.8
